Data published in PubChem BioAssay AID652154 (Broad Institute, 2013).
About 4,200 (1.2%) of roughly 360,000 compounds were called active. This is one part of a sample in which actives are shown more often than they occur.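 How the source made its calls: active means mean replicate inhibition at least 60% with every replicate also reaching 60%; inconclusive means only one of the two criteria is met; inactive means mean below 60% and not all replicates reaching 60%.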

test: PAX8 transcriptional activity inhibition in RMG-I – RMG-I cells, luciferase, single concentration, primary screen (AID 652154); conditions: RMG-I TPO-luciferase reporter, SteadyGlo, 24 h; at 12.6 µM; hits give high values;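 further: luciferase light reporting Pax8 driven TPO promoter activity; plate controls were median of neutral control wells for no effect and mitoxantrone controls for full effect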

inhibition, active:
C[C@@H]1CN([C@H](C)CO)S(=O)(=O)c2ccc(C#Cc3ccccc3F)cc2O[C@@H]1CN(C)C(=O)c1ccc2c(c1)OCO2 73.7%
CO[C@H]1O[C@H](CO)[C@@H](OC(=O)Nc2ccccc2-c2ccccc2)[C@H](OC(=O)Nc2ccccc2)[C@H]1OC(=O)Nc1ccccc1 80%
O=S(=O)(NC1CCCCC1N1CCN(c2ccccc2F)CC1)c1ccccc1 (configuration not stated) 101%
C[C@@H]1CN([C@H](C)CO)C(=O)c2cccc(NC(=O)c3nc4ccccc4s3)c2O[C@H]1CN(C)S(=O)(=O)c1ccc(Cl)cc1 66.2%
CSc1ccc(-c2c(C#N)c(N)nc3c2c(C)nn3-c2ccccc2)cc1 66.4%
CC(C)NC(=O)N(C)C[C@H]1OCCCC[C@H](C)Oc2ccc(NC(=O)Nc3ccc(C(F)(F)F)cc3)cc2C(=O)N([C@H](C)CO)C[C@@H]1C 93.7%
C[C@H](CO)N1C[C@H](C)[C@H](CN(C)Cc2ccc(Cl)c(Cl)c2)OCCCC[C@H](C)Oc2ccc(NC(=O)NC3CCCCC3)cc2C1=O 92.7%
C[C@H](CO)N1C[C@H](C)[C@@H](CN(C)S(=O)(=O)c2cccc(F)c2)OCc2ccccc2-c2c(n(C)c3ccccc23)C1=O 83.4%
COc1ccccc1NC(=O)N1CC(=O)N2[C@H](C1)[C@H](c1ccc(C#Cc3ccccc3)cc1)[C@@H]2CO 61.7%
CN(C)CCNC(=O)c1cccc(-c2cnc3c(NC=O)cc(-c4cccc(C(F)(F)F)c4)cn23)c1 109%
Oc1c(Cl)cc(Cl)c(Cl)c1Cc1c(O)c(Cl)cc(Cl)c1Cl 107%

inhibition, inactive:
CCCNC(=O)Nc1ccc2c(c1)C(=O)N(C)C[C@@H](OC)[C@H](C)CN(C(=O)C1CCCCC1)[C@H](C)CO2 12.3%
COc1ccc(N2CCN(S(=O)(=O)c3ccc4c(c3)N(C(C)=O)CCO4)CC2)cc1 3.96%
COc1ccc(Cl)cc1C(=O)NNC(=O)c1nc2nc(C)cc(C)n2n1 -17.5%
CN(CC1CCCO1)S(=O)(=O)c1ccc(C(=O)Nc2ccc([N+](=O)[O-])cc2)cc1 (configuration not stated) -4.55%
O=C(C(=O)N1CCC(CNS(=O)(=O)Cc2ccccc2)CC1)c1cc2ccccc2o1 10%
O=C(NC(Cc1c[nH]c2ccccc12)C(=O)N/N=C/c1ccc(Br)cc1)c1cccs1 (configuration not stated) -2.62%
C[C@@H]1CN([C@H](C)CO)C(=O)CCCn2cc(nn2)CO[C@@H]1CN(C)C(=O)Nc1ccc2c(c1)OCO2 -4.65%
O=C(NCCc1ccccc1)c1cccc(NC(=O)c2ccccc2)c1 -77.4%
COc1ccc(CN(C)C[C@@H]2OCCCC[C@@H](C)Oc3ccc(NS(=O)(=O)c4ccc(F)cc4)cc3C(=O)N([C@@H](C)CO)C[C@H]2C)cc1 -7.37%
CO[C@@H]1CN(C)C(=O)c2cc(NC(=O)C3CC3)ccc2OC[C@H](C)N(CC2CC2)C[C@H]1C 7.02%
CO[C@@H]1CN(C)C(=O)c2cc(NS(C)(=O)=O)ccc2OC[C@H](C)N(C(=O)C2CC2)C[C@@H]1C -16.6%
CCN(CC)C(=O)C1=C(C)N(Cc2ccc(OC)cc2)C(=O)C(CC(=O)NCCCCc2ccccc2)C1 (configuration not stated) 8.41%
C[C@H](CO)N1C[C@H](C)[C@@H](CN(C)Cc2ccccn2)Oc2ncc(C3=CCCC3)cc2C1=O -41%
COc1ccc(CN2[C@H](CO)[C@@H]3c4ccccc4N(C(=O)C4CC4)C[C@@H]32)cc1 5.67%
CC(C)(COC(=O)Nc1ccccc1)COC(=O)Nc1ccccc1 -10.7%
CN(C)CC#Cc1ccc([C@@H]2[C@H](CO)N3CCCCN(C(=O)NC4CCCC4)C[C@@H]23)cc1 6.59%
COc1ccc(S(=O)(=O)N(C)C[C@@H]2OCCCC[C@@H](C)Oc3ccc(NS(=O)(=O)c4ccccc4)cc3C(=O)N([C@@H](C)CO)C[C@H]2C)cc1 19.7%
O=C(C[C@@H]1C=C[C@H](NC(=O)CN2CCOCC2)[C@@H](CO)O1)NC1CCC1 -5.79%
CN1[C@@H]2CN(C(=O)c3ccc(F)cc3)c3ccccc3[C@@H]2[C@@H]1CO -1.94%
CN1c2ccc(-c3cccc(F)c3)cc2[C@@H]2[C@@H](CCN2C(=O)Nc2ccccc2F)[C@@H]1CO 39.3%
COc1ccc(CN2C(=O)C(CC(=O)NCc3cccc4ccccc34)CC(C(=O)N3CCOCC3)=C2C)cc1 (configuration not stated) -99.8%
O=C(COc1ccc(-n2cnnn2)cc1)Nc1ccccc1Cl -3.21%
C[C@H](CO)N1C[C@H](C)[C@@H](CN(C)C)Oc2ccc(N(C)C)cc2C1=O -23.1%
Cc1ccc(C)c(Cn2nnc3c(=O)[nH]c(C(=O)Nc4ccc(F)cc4)nc32)c1 -3.4%
COc1ccccc1-n1c(SCC(=O)Nc2cccc(C(=O)O)c2)nnc1-c1ccccc1O 19%
CCCCc1c(-c2ccc(Cl)cc2)ncn1CCc1ccccc1OC 33.1%
Cc1ccccc1OS(=O)(=O)c1cccc([N+](=O)[O-])c1 -23.3%
COCC(=O)Nc1ccc2c(c1)C(=O)N(C)C[C@@H](OC)[C@H](C)CN(C(=O)c1cccnc1)[C@H](C)CO2 -16.5%
COc1ccc(N2CCN(C3CCCCC3NS(=O)(=O)c3ccccc3)CC2)cc1 (configuration not stated) 19.3%
COc1cccc(-c2ccc3n(c2=O)C[C@H]2[C@H](CO)[C@@H](C(=O)N4CCCCC4)N(C)[C@@H]32)c1 10.3%
CCC(=O)Nc1ccc2c(c1)OC[C@@H](C)N(Cc1ccccc1OC)C[C@H](C)[C@H](OC)CN(C)C2=O -6.79%
COc1ccnc(Oc2ccccc2)n1 -3.33%
CC(=O)N(C)C[C@@H]1Oc2ncc(C#Cc3ccc(F)cc3)cc2C(=O)N([C@H](C)CO)C[C@@H]1C -8.23%
O=C(Nc1ccccc1)N[C@@H]1CC[C@H](CCNS(=O)(=O)c2ccccc2F)O[C@@H]1CO -8.59%
COc1cccc(S(=O)(=O)N[C@H]2CC[C@H](CC(=O)NC3CCC3)O[C@H]2CO)c1 -7.93%
O=C(c1cccnc1)N1CC[C@@H]2[C@@H](CO)Nc3ccc(-c4ccccc4)cc3[C@@H]21 1.4%
